How the values were obtained:
Neuro-2a [1] = experiment: neurite formation score, plate-normalized to DMSO control mean 5.04 (score (0-8 scale)); higher = more or longer neurites; conditions: 1 µM
Procedure: (§1)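 Neuro-2a mouse neuroblastoma cells in PLL-coated 96-well plates were pre-treated for 1 h in DMEM(+) with each kinase inhibitor at 1 µM, then switched to serum-free DMEM(-) with inhibitor to induce neurite outgrowth and fixed about 2-3 h later. Three blinded observers scored neurite formation from 0 (no neurites) to 8 (long neurites on almost all cells).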

Neuro-2a [2] = experiment: as above; conditions: 0.1 µM
Procedure: as §1, with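 “at 0.1” for “at 1”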

Cc1cc(C)c(/C=C2\C(=O)Nc3ccccc32)[nH]1
neurite formation score (Neuro-2a [1]): 5.02 | neurite formation score (Neuro-2a [2]): 5.25

CC[C@H](CO)Nc1nc(NCc2ccccc2)c2ncn(C(C)C)c2n1 [Roscovitine (Seliciclib,CYC202)]
neurite formation score (Neuro-2a [1]): 4.57 | neurite formation score (Neuro-2a [2]): 4.38

CCc1cncnc1N1CCN(Cc2nc3ccc(C(F)(F)F)cc3[nH]2)CC1
neurite formation score (Neuro-2a [1]): 4.54 | neurite formation score (Neuro-2a [2]): 4.42

Oc1ccc2ccccc2c1SSc1c(O)ccc2ccccc12
neurite formation score (Neuro-2a [1]): 3.88 | neurite formation score (Neuro-2a [2]): 5.42

C[C@@H]1CCNC(=O)c2cc3ccc(C(=O)Nc4nc5ccccc5n4CCCN(C)C)cc3n21
neurite formation score (Neuro-2a [1]): 5.29 | neurite formation score (Neuro-2a [2]): 4.92
